Assay outcomes as filed in PubChem BioAssay.
An excerpt weighted towards active compounds, which were near 1.3% of everything screened.
Insulin prom inh: TRM-6 insulin promoter activity inhibition. 130,000 compounds, 0.9% hits. inhibition, % at 2 µM. TRM-6 cells (human fetal islet line), insulin promoter-eGFP reporter, imaging; reporter expression induced with tamoxifen;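 active means inhibition above the mean plus 3 SD, with well images judged a real hit on visual review, cut at about 60% in these data, passing the limit was not always enough; inconclusive means inhibition over the cutoff but images rejected on review; inactive means inhibition not above the cutoff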
NFkB transloc pot: enhances IL-1B driven NFkB nuclear translocation; activation, % at 2 µM; 94,000 compounds, 0.3% hits; HUVEC IL-1B NFkB p65 nuclear translocation imaging;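 active means activation above 40%, about the mean plus 3 SD, also judged a hit on visual image review; inconclusive means activation above 40% but not a hit on visual review; inactive means activation not above 40% and no visual hit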;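 further: percent activation is computed from the nuclear over cytoplasmic p65 intensity ratio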
IL1B NFkB inh: blocks IL-1B driven NFkB nuclear translocation in HUVEC cells; HUVEC IL-1B NFkB p65 nuclear translocation imaging; inhibition, % at 2 µM; 94,000 compounds, 0.43% hits; AID 796;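 active means inhibition above about 30% together with a positive call from visual inspection of the well image, limit read from the data; inconclusive means inhibition above a set limit but visual check negative; inactive means inhibition not above a set limit, visual check negative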;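 further: nuclear over cytoplasmic p65 intensity ratio measured by imaging; 0% = IL-1B stimulated DMSO wells and 100% = unstimulated DMSO wells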
HUVEC tox IL1B: toxic to HUVEC cells under IL-1B stimulation. HUVEC cell count loss, Hoechst imaging, IL-1B stimulated. cell count reduction, % at 2 µM. 94,000 compounds, 0.41% hits. AID 845;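 active means cell count reduction more than 3 SD above the screen-wide mean, cut at about 70% in these data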;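 further: normalized per plate to untreated control cells as the no-loss baseline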
* hit, by the source's call; i = inactive; ? = inconclusive; · = no result given; ! = not confirmed by another sample.

SMILES | Insulin prom inh | NFkB transloc pot | IL1B NFkB inh | HUVEC tox IL1B
Cc1ccccc1NC(=O)COC(=O)c1cc(=O)c2ccccc2o1 | 64 | · | · | ·
N=C1C(c2ccccc2)=C(O)CN1c1ccc2c(c1)OCO2 | · | 29 | -29 | -20
S=C(NCc1ccco1)N1CCN(Cc2ccc(Cl)cc2Cl)CC1 | 4 | 11 | -11 | -6
CCOC(=O)N1CCN(C(=O)c2cn(CC)c3ccc(S(=O)(=O)N4CCCCC4)cc3c2=O)CC1 | 43 | · | · | ·
CCN1C(=O)C(CC(=O)Nc2ccc(OC)cc2)N(CCCN2CCN(c3ccc(OC)cc3)CC2)C1=S (stereo unspecified) | -13 | · | · | ·
COc1ccc(NC(=O)N2CCN(c3cccc(C(F)(F)F)c3)CC2)cc1 | 75* | -3 | 3 | -4
CCC(C)/C(C)=N/NC(=O)c1ccc(CSc2nc3ccccc3s2)cc1 (stereo unspecified) | 100* | · | · | ·
COc1cccc(CCC(=O)O)c1OC | 89* | -6 | 6 | -6
CC1=CCC2([N+](=O)[O-])CN(CC(=O)O)CC1([N+](=O)[O-])C2 (stereo unspecified) | 21 | · | · | ·
Cn1c(Cc2ccccc2)nnc1SCC(=O)c1ccc(Br)s1 | 95* | -5 | 5 | -12
Cc1nn(-c2ncc(C(F)(F)F)cc2Cl)c(=O)n1-c1ccccc1Cl | 21 | -31 | 31* | 19
C=CCc1cccc2cc(C(=O)O)c(=O)oc12 | 6 | · | · | ·
O=C1C(c2ccc(F)cc2)N(C2CCCCC2)C(=O)CN1C1CCCC1 (stereo unspecified) | 18 | 128* | -128 | -9
Cc1[nH]nc2c1C1(CCN(C(=O)c3ccccc3)CC1)C(C#N)=C(N)O2 | -31 | 24 | -24 | -6
Cc1cc(C)c(S(=O)(=O)N2CCCCC2)c(C)c1N(C)S(=O)(=O)c1ccccc1 | -38 | 22 | -22 | -2
Cc1cccc(NC(=O)c2sccc2-n2cccc2)c1C | -56 | · | · | ·
O=C(O)CSCCn1cccn1 | -30 | · | · | ·
Cc1c(O)c2c3c(cccc3c1O)C(=O)N(c1ccccc1)C2=O | 21 | · | · | ·
COc1ccc(OCCC(=O)N2CCCCC2)cc1 | 45 | -88 | 88* | 87*
CCn1c(SCC(=O)Nc2cc(C)on2)nc2sc3c(c2c1=O)CCCC3 | 52 | -96 | 96* | 83*
CCc1nn(-c2ccccc2)c(N)c1C#N | 60* | · | · | ·
CNC(=S)Nc1ccc2nc(C)oc2c1 | 10 | · | · | ·
CCOCCCNS(=O)(=O)c1ccc(NC(=O)C2CC(=O)N(c3ccc(C)cc3)C2)cc1 (stereo unspecified) | -21 | · | · | ·
Cc1cc(C)n2c(SCc3c(C)noc3C)nnc2n1 | 80* | -54 | ? | -8
Cc1nn(C)c(C)c1CNC(=O)/C=C/c1ccccc1F | 71* | · | · | ·
SMILES | Insulin prom inh | NFkB transloc pot | IL1B NFkB inh | HUVEC tox IL1B
O=C(COC(=O)CNC(=O)c1ccccc1)Nc1ccc(F)c([N+](=O)[O-])c1 | -58 | · | · | ·
CCCOc1ccc(C2/C(=C(\O)c3c(C)[nH]c(C(=O)OC)c3C)C(=O)C(=O)N2CCN(C)C)cc1 (stereo unspecified) | 85* | 3 | -3 | -5
O=C1CC(N2CCN(C/C=C/c3ccccc3)CC2)C(=O)N1Cc1cccs1 (stereo unspecified) | -39 | 1 | -1 | -52
COc1ccc(OC)c(NC(=O)c2cc3ccccc3o2)c1 | 13 | 1 | -1 | 8
O=C1Nc2ccccc2N(O)N1c1cc(-c2ccccc2)[nH]n1 | 85* | · | · | ·
CCOC(=O)c1ccc(NC(=O)CCc2nc(-c3cccc(C)c3)no2)cc1 | -13 | -99 | 99* | 87*
O=C(NCCCN1CCOCC1)C(=O)NCc1ccccc1Cl | 31 | · | · | ·
Cc1sc2ncnc(SCC(=O)NC3CC3)c2c1C | 100* | 0 | 0 | 22
CC(C)n1c(SCCCc2ccccc2)nc2c1c(=O)[nH]c(=O)n2C | · | -38 | 38* | 11
O=C(O)c1coc2ccccc12 | 13 | 57* | -57 | -18
O=S1(=O)C=C(SCc2ccc(F)cc2)Nc2ccccc21 | -58 | · | · | ·
CCOC(=O)c1c(C)c(C(=O)NC2CCCCC2)c(C)n1CC | · | 154* | · | 7
O=C(Nc1ccc(Cn2cccn2)cc1)c1ccc(COc2cccc(Br)c2)cc1 | 14 | 57* | -57 | 1
CC(C)CCNC(=O)C(c1cccs1)N(CC1CCCO1)C(=O)Cn1nnc2ccccc21 (stereo unspecified) | -11 | -99 | 99* | 91*
Clc1ccc2c(N/N=C/c3ccc(Br)cc3)ccnc2c1 | 92* | · | · | ·
O=C(O)c1ccc(CSc2nc3ccc(NC(=O)c4ccccc4C(=O)O)cc3s2)cc1 | -12 | · | · | ·
Cc1noc(C)c1S(=O)(=O)NCCCN1CCN(Cc2ccccc2)CC1 | -21 | 5 | -5 | 9
S=C(Nc1ccc2cn[nH]c2c1)Nc1ccc(Cl)cc1Cl | -15 | · | · | ·
Fc1ccc(C2CC(c3ccc(F)cc3)n3ncnc3N2)cc1 (stereo unspecified) | · | -16 | 16 | -3
C=CCC(CC=C)(NC(=O)c1ccccc1C(=O)O)c1ccccc1 | -24 | · | · | ·
CCOc1ccc(NC(=O)c2cnccn2)cc1 | 94* | 7 | -8 | -29
O=C(/C=C/c1ccc(N2CCCCC2)c([N+](=O)[O-])c1)c1ccc(O)cc1 | 83* | · | · | ·
Cc1csc(Sc2nc3c(c(=O)[nH]c(=O)n3C)n2Cc2ccccc2Cl)n1 | 47 | -31 | 31* | 16
c1ccc2[nH]c(-c3ccnc4ccccc34)nc2c1 | 86*! | 0 | 0 | 21
Cc1c(N=C2Nc3cccc4cccc2c34)c(=O)n(-c2ccccc2)n1C | -9 | · | · | ·
SMILES | Insulin prom inh | NFkB transloc pot | IL1B NFkB inh | HUVEC tox IL1B
CC(C)c1cc(C(=O)Nc2ccc3c(c2)OCO3)no1 | 80* | · | · | ·
CSc1cccc(NC(=O)Nc2ccc(Cl)cc2)c1 | -8 | -76 | 76* | -11
COc1ccc(/C=N/OCC(=O)N=Nc2c(O)[nH]c3ccc(Br)cc23)cc1 | 80* | · | · | ·
CCOC(=O)c1cc2c(=O)n3ccccc3nc2n(Cc2ccco2)c1=NC(=O)c1ccc(OC)cc1OC | 53 | · | · | ·
CSc1nnc(CNS(=O)(=O)c2ccc(Cl)cc2)n1C | 12 | · | · | ·
COc1ccc(NC(=O)/C(Cl)=C(/Cl)S(=O)Cc2ccccc2)cn1 (stereo unspecified) | · | -84 | 65* | 14
CCCNc1cc(C)oc(=O)c1C(=O)CC | 56 | · | · | ·
CC1(C)Cc2c(sc3c2C(=O)N(c2ccccc2)C2=NCCN23)CS1 | 3 | -17 | 17 | -5
Cc1cc(NCCO)nc(-n2nc(C)cc2C)n1 | 79* | -9 | 9 | 7
COc1ccc(NC(=O)c2ccco2)cc1NC(=O)c1ccc(Br)o1 | 73* | 16 | -16 | -15
COC(=O)c1c(NC(=O)CN2CCC3(O)CCCCC3C2c2cc(OC)ccc2OC)sc(C)c1C (stereo unspecified) | 64* | · | · | ·
COc1ccccc1NC(=O)CSc1nnnn1-c1ccc(C)cc1 | -62 | 41* | -41 | -19
CCCOc1ccc(-c2cn3ccccc3n2)cc1 | 33 | · | · | ·
